Several values for one entry are separate records, joined by “and”; a condition that tells them apart may be missing. Equal entries are not always repeated. Results filed as inconclusive are left out. Some compounds were tested as several samples or in several runs, with calls that do not always agree. Activity calls are given as the source filed them. Unless noted, the call rests on the fitted dose curve.
On the % scale 0 is the no-effect control and ±100 the full control effect.

5-hydroxytryptamine receptor 2A (Homo sapiens), sequence (P28223 whole entry, looked up): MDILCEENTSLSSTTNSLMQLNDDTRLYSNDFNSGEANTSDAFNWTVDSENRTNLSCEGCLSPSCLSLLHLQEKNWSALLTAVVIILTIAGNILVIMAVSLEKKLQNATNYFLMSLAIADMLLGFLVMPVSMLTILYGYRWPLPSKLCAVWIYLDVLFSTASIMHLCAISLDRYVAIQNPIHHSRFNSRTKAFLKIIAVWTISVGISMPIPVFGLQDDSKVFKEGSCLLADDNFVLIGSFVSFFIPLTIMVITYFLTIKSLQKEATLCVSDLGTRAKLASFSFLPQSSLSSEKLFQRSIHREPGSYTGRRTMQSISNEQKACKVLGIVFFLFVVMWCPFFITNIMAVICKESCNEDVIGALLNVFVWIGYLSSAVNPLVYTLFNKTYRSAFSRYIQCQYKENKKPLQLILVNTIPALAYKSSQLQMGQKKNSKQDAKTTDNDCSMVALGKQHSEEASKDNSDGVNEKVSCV

System in the first experiment: not listed separately
Nature of the experiment: p53 small molecule agonists, cell-based qHTS assay: qHTS cell viability counter screen (AID 1963581). Further: nearly all actives have a fitted effect of over 45% in size. Particulars: p53RE-bla HCT-116 viability, ATP luminescence, 16 h; series mostly up to 66 µM; activity change, negative = cytotoxicity: at the top concentration. The gist of the method:
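Multiplexed with the reporter read, a CellTiter-Glo step (30 min, room temperature) gauges ATP-based viability of HCT-116 p53RE-bla cells after 16 h compound incubation at 37 C.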
(In general: qHTS replaces the single test concentration by a dilution series.)
For the compound `C=CCS(=O)(=O)O`, the “activity change, negative = cytotoxicity” value is -0.261% (inactive).

As to `CCCCSCCCC`, the “activity change, negative = cytotoxicity” value was -8.13% (inactive).

With `CCNc1nc(N)nc(Cl)n1`, the “activity change, negative = cytotoxicity” value is 14.5% (inactive).

With `Cc1ccc(N)cc1[N+](=O)[O-]`, the “activity change, negative = cytotoxicity” value was -24.5% (inactive). The same measure, in the same setting: to `Cc1c(C)c2c(c(C)c1O)CCC(C)(COc1ccc(CC3SC(=O)NC3=O)cc1)O2` (stereo not given) belongs -1.73% [at 30.3 µM] (inactive). Turning to `CCCC1O[C@@H]2C[C@H]3[C@@H]4CCC5=CC(=O)C=C[C@]5(C)[C@H]4[C@@H](O)C[C@]3(C)[C@]2(C(=O)CO)O1` (stereo not given in full), the Potency entry was “inactive”. For the compound `O=C(O)CCCCCCCCCCCC(=O)O`, the Potency result is “inactive”. Turning to `COc1cc(C(=O)N2CCOCC2)cc(OC)c1OC`, the “activity change, negative = cytotoxicity” value is -0.794% [at 30.3 µM] (inactive).

System in another experiment: not listed separately
Briefly: p53 small molecule agonists, cell-based qHTS assay (AID 1963582; active means well fitted activation curve with a large enough effect in the signal ratio in the repeat runs, not every such curve was filed as active; the % refers to the signal ratio). Particulars: HCT-116 p53RE-bla reporter, beta-lactamase FRET ratio, 16 h; series mostly up to 66 µM; activation: at the top concentration. The gist of the method:
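Beta-lactamase reporter cells (p53RE-bla) treated with compounds for 16 h at 37 C; FRET substrate, 2 h, room temperature; fluorescence intensity.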
For the compound `CC1(C)C(O)C(C)(C)C1O` (stereo not given), the “activation” value is 0.075% (inactive). The same measure, in the same setting: with `C=CCCCCCCCC` the figure was 0.0618% (inactive). The same measure, in the same setting: to `O=C(O)[C@@H]1[C@H]2C[C@H]3c4[nH]c5ccccc5c4CCN3C[C@@H]2CC[C@@H]1O` belongs -0.768% [at 30.3 µM] (inactive); to `CN(C)N=Nc1ccccc1`, 0.303% (inactive); to `CC(C[N+](C)(C)C)OC(N)=O` (stereo not given), -1.26% [at 30.3 µM] (inactive).

Another experiment has as its target 5-hydroxytryptamine receptor 2A (Homo sapiens) (UniProt P28223). Briefly: 5-hydroxytryptamine receptor 2A (HTR2A) small molecule antagonists, cell-based qHTS assay (AID 1963586). Further: nearly all actives have a fitted effect of over 45% in size. Further: potency means the concentration at half of the fitted maximal effect. Particulars: HTR2A-CHO cells, DOI-induced calcium flux, fluorescence; series mostly up to 61.5 µM; activity, negative = inhibition: at the top concentration. The gist of the method:
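CHO cells stably expressing human HTR2A were plated for 18 h at 37 C, then loaded with calcium dye for 1 h. Compounds were preincubated 5 min at room temperature before DOI (4 nM solution) was added. Kinetic fluorescence was read for 3 min.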
Regarding `COc1ccc(NC(C)=O)cc1`, the “activity, negative = inhibition” value was -18.2% (inactive). Same read-out and setting: with `c1cnc2cc3c(cc2n1)C1CNCC3C1` the figure was 23.7% [at 28.5 µM] (inactive); with `OCc1c2ccccc2cc2ccccc12`, -37% (inactive). On to `Oc1ccc(Cl)cc1Sc1cc(Cl)ccc1O`, for which the Potency was 29.7 µM (active) and inactive. As to `CCCc1ccccc1`, the “activity, negative = inhibition” value is -3.91% (inactive). The same measure, in the same setting: with `CC(=O)CC(C)=O` the figure was -2.17% (inactive); with `Oc1ccc(C(c2ccc(O)cc2)C(Cl)(Cl)Cl)cc1`, -19.4% (inactive). Consider `Nc1cc(S(=O)(=O)O)cc2cc(S(=O)(=O)O)cc(O)c12`, for which the Potency result is “inactive”.

With `Oc1c(Cl)ccc(Cl)c1Cl`, the Potency entry is “inactive”. With `CC1=CC[C@@]23C[C@@H]1C(C)(C)[C@@H]2CC[C@H]3C`, the “activity, negative = inhibition” value is -4.68% (inactive). Same read-out and setting: to `O=C(O)c1cccc(C(F)(F)F)c1` belongs 45% (inactive); to `CC(O)Cn1cnc2c1c(=O)n(C)c(=O)n2C` (stereo not given), 1.75% [at 28.5 µM] (inactive). Same read-out and setting: to `CN(C)CCOC(c1ccc(Cl)cc1)c1ccccn1` (stereo not given) belongs -9.75% [at 28.5 µM] (inactive).

`O=C(O)c1cc(-c2ccccc2)nc2ccccc12`: the “activity, negative = inhibition” value is 4.5% [at 28.5 µM] (inactive). Still for that read-out and setting: to `CC1(C)C(O)C(C)(C)C1O` (stereo not given) belongs 1.71% (inactive). For the compound `Cc1ccc(N(C)C)cc1`, the Potency entry was “inactive and 133 nM (active)”. `C/C=C/C(=O)CCCC`: the “activity, negative = inhibition” value was 2.89% (inactive). Still for that read-out and setting: to `C=CCCCCCCCC` belongs 4.45% (inactive); to `CC(C)=O`, 5.07% (inactive). On the same count and under the same terms, with `O=C(O)[C@@H]1[C@H]2C[C@H]3c4[nH]c5ccccc5c4CCN3C[C@@H]2CC[C@@H]1O` the figure was -17.2% [at 28.5 µM] (inactive); with `C=CC(C)CCC=C(C)C` (stereo not given), 4.77% (inactive).

`O=C(O)C(=O)Nc1cccc(-c2nn[nH]n2)c1`: the “activity, negative = inhibition” value is 2.52% [at 28.5 µM] (inactive).

As for `CN(C)N=Nc1ccccc1`, the “activity, negative = inhibition” value is -3.97% (inactive). Same read-out and setting: to `OCCOc1ccc(OCCO)cc1` belongs -46.8% (inactive).

Take `CC(C)CCCCCCc1ccc(O)cc1`: the Potency is 34 µM (active). On to `C=CCS(=O)(=O)O`, for which the “activity, negative = inhibition” value was -0.243% (inactive). Still for that read-out and setting: to `CCCCSCCCC` belongs 8.87% (inactive); to `CCNc1nc(N)nc(Cl)n1`, 20.7% (inactive). Still for that read-out and setting: with `Cc1ccc(N)cc1[N+](=O)[O-]` the figure was 12.2% (inactive); with `CC(C[N+](C)(C)C)OC(N)=O` (stereo not given), 53.9% [at 28.5 µM] (inactive). For `O=C(O)CCCCCCCCCCCC(=O)O`, the Potency result is “inactive”.

With `COc1cc(C(=O)N2CCOCC2)cc(OC)c1OC`, the “activity, negative = inhibition” value is 15.9% [at 28.5 µM] (inactive).

Values taken from PubChem BioAssay (Tox21).
